eIF4H FP inh = human eIF4H binding inhibitors, primary screen, translation initiation inhibitor project, biochemical, uHTS, fluorescence polarization. Eukaryotic translation initiation factor 4H (Homo sapiens), Q15056. eIF4H fluorescence polarization binding assay. inhibition, % at 35 µM. 0.94% of 290,000 active;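 further: calls also rest on retests at 20 µM and on dose response follow-up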
PABP FP inh = PABP poly(A) RNA binding inhibitors, primary screen, biochemical, fluorescence polarization, uHTS; Polyadenylate-binding protein 1 (Homo sapiens), P11940; inhibition, % at 35 µM; 1% of 290,000 active; AID 2014, 2009;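 further: calls also rest on retests at 20 µM and on dose response follow-up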
eIF4E-4G inh = eIF4E–eIF4G protein interaction inhibitors, primary screen, biochemical, uHTS, TR-FRET, eIF4GI fragment | Eukaryotic translation initiation factor 4E (Mus musculus) + Eukaryotic translation … | TR-FRET eIF4E-eIF4GI(517-606) binding, 2 h | inhibition, % at 21.7 µM | 0.37% of 220,000 active;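 active means inhibition above about 30%, limit read from the data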;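 further: 0% = full FRET control wells and 100% = background wells lacking eIF4GI fragment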
PABP1 MLLE inh = inhibitors of PABP1 MLLE–PAM2 peptide binding, primary screen, biochemical, fluorescence polarization, FITC-PAM2, GST-MLLE; AID 588489, 2011; inhibition, % at 20 µM; 0.36% of 360,000 active; Polyadenylate-binding protein 1 (Homo sapiens), P11940; in the data active means inhibition above about 35%, passing the limit was not always enough;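 further: plate controls were DMSO wells with GST-MLLE for no effect and wells lacking GST-MLLE protein for full effect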
PERK inh = block of dimerizer-induced PERK translation repression, primary screen, PERK inhibitor project, CHO PERK-DD cells, SEAP luminescence, HTS | Eukaryotic translation initiation factor 2-alpha kinase 3 (Homo sapiens), Q9NZJ5 | CHO PERK-DD fusion, SEAP luminescence translation reporter | inhibition, % at 5.6 µM | 0.17% of 220,000 active | AID 1416, 2008;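 active means inhibition above the mean inhibition of all tested compounds plus 3 SD, set separately per screening campaign, cut at about 2.9% in these data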;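 further: PERK kinase domain activated by AP20187 dimerizer at 100 nM; 0% = DMSO with dimerizer and 100% = rapamycin at 8.4 µM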
An asterisk follows results filed as active; ? = inconclusive; . = not tested or not shown; + = active, no number; [ ] = another dose, or the depositor's remark. Rows were chosen to be rich in hits. Some 1.6% of all compounds tested hit in one or more screens of this group. Unless noted, how the calls were made is not given here.

SMILES	eIF4H FP inh	PABP FP inh	eIF4E-4G inh	PABP1 MLLE inh	PERK inh
CCOC(=O)C1CCCN(C(=O)CSc2nnnn2C)C1 (stereo not drawn)	.	.	.	-2	.
CSc1ccc(C(c2c(C(=O)O)[nH]c3ccccc23)c2c(C(=O)O)[nH]c3ccccc23)cc1	53*	23	.	-5	.
O[C@@H]1CN(Cc2ccccc2Cl)CC[C@H]1N1CCOCC1	-5	3	.	4	.
COc1ccccc1-c1csc(Nc2ccc(Oc3ccccc3)cc2)n1	.	.	.	-6	.
CCOc1ccc(NC(=O)Cn2c(=O)n(CC3CCCO3)c(=O)c3ccccc32)cc1 (stereo not drawn)	+	55	2	-3	1
Nc1cc(C(=O)O)ccc1Nc1ccc(F)c(F)c1	65*	35*	1	3	0
Cc1ccc(C(=O)NNCC(=O)Nc2ccc(Cl)cc2F)cc1	.	.	.	7	.
O=C(C1COc2ccccc2O1)N1CCc2ccccc21 (stereo not drawn)	79*	16	9	-6	1
COc1cccc(CNc2nc3cc(-c4cccc(C(=O)NCCO)c4)sc3c(=O)n2C)c1	.	.	.	-80	.
COC/C=C/C1=CC2=CC(=O)C(C)(OC(=O)c3cnc4ccccc4n3)C(=O)C2=CN1CC(C)C (stereo not drawn)	.	.	.	11	.
CC1(C(=O)Nc2cnc3ccccc3c2)CCN1CCOc1ccccc1 (stereo not drawn)	.	.	.	-3	.
NC(=O)C1CCN(CC(=O)Nc2ccc(S(=O)(=O)N3CCOCC3)cc2)CC1	0	-6	.	-4	.
Cc1ccnc(N2C(=O)c3cccc4c([N+](=O)[O-])ccc(c34)C2=O)c1	77*	14*	7	63*	1
CCCn1cnc2sc(CC)cc2c1=O	58*	7	4	4	1
COc1cc2c(cc1OC)CN(C(=O)COc1ccc(C#N)cc1)CC2	6.8*	64*	-6	13	0
CC(C)=C(NC(=O)c1ccccc1Cl)C(=O)NCCc1nc2ccccc2[nH]1	.	.	.	-2	.
CCOC(=O)C1=C(O)/C(=C/c2ccc(-c3ccccc3C(=O)O)o2)SC1=Nc1ccc(OC)cc1	78*	82*	2	-75	1
Cc1cccc(NC(=S)NNC(=O)c2csc3c2CCCC3)c1	18	5	-4	38*	1
O=C(N/N=C/c1ccc(OC(=O)c2ccco2)cc1)c1ccncc1	8	16	.	-17	.
S=C(Nc1ccc2c(c1)OCO2)Nc1ccc2c(c1)OCO2	112*	+	3	23	0
CCC1C/C(=C/c2ccco2)C(=O)/C(=C/c2ccco2)C1 (stereo not drawn)	84	-3	5	.	1
N#Cc1c(-c2ccccc2Cl)noc1/C=C/Nc1ccc(C(=O)O)cc1	52*	+	-1	-11	1
Fc1cccc(F)c1/C=N/NC(=S)Nc1cccnc1	-2	5	-1	22	1
COc1ccc(C(=O)COC(=O)c2cc(S(=O)(=O)NCc3ccccc3)ccc2O)cc1	+	69*	-1	-5	0
O=C(CN(Cc1ccco1)C(=O)CNS(=O)(=O)c1ccc(F)cc1)NCc1ccco1	-1	7	.	-7	.
SMILES	eIF4H FP inh	PABP FP inh	eIF4E-4G inh	PABP1 MLLE inh	PERK inh
CCOC(=O)c1c(=O)n(O)c2ccc(C)cc2[n+]1[O-]	104*	125*	-4	-54	1
CN(C)c1nc2n(c(=O)n1)C(C#N)CS2 (stereo not drawn)	10	7	-1	40*	0
Cc1ccc(S(=O)(=O)C(C#N)c2nc3ccccc3nc2N2CCN(C)CC2)cc1C (stereo not drawn)	122*	119*	0	23	0
CCc1nc2ccc(C(=O)NCCCN3CCCC3=O)cn2c1N(C=O)CC	.	.	.	-6	.
O=[N+]([O-])c1nccn1CCCCCCN1CCOCC1	.	.	.	-8	.
Cc1ccc(NC(=O)Cn2cccc2)cc1C	22	10	0	4	0
COc1ccc(C(=O)N2CCOC2CNC(=O)C(=O)NCc2ccccn2)cc1 (stereo not drawn)	.	.	.	8	.
C[N+](C)(C)c1ccc(/C=N/Nc2nc(Cl)c(C#N)c(Cl)c2Cl)cc1	38	-7	30*[fluorescence artefact?]	-129	1
CCOC(=O)c1c(CSC(=N)N)n(-c2ccc(Br)cc2)c2cc(Br)c(OC(C)=O)cc12	5	-4	37*[fluorescence artefact?]	1	-1
CC(C)(C)OC(=O)CN1C(=O)NC(Cc2c[nH]c3ccccc23)C1=O (stereo not drawn)	-5	-4	.	-4	.
CCc1ccc(S(=O)(=O)/N=C2\C=CC(=O)c3ccccc32)cc1	-1	-2	3	.	0
CCN(CC)CCCNc1ncnc2ccccc12	44	57*	-1	3	1
Cc1ccc(N2C(=O)[C@@H]3[C@H](C2=O)C2c4ccccc4C=CN2[C@@H]3C(=O)c2ccco2)cc1 (stereo partly drawn)	31	23	1	37*	0
Oc1ccccc1N1CCN(c2ncnc3scc(-c4ccccc4)c23)CC1	-7	5	.	-7	.
O=C(CN1C(=O)/C(=C/c2ccco2)SC1=S)Nc1ccc(O)c(C(=O)O)c1	81*	69*	.	-15	.
CCCCc1c(O)nc(SCCN(C)C)n(-c2ccccc2)c1=O	-14	-13	-4	38*	0
COc1ccc2c(C)cc(SCC(=O)N3CCOCC3)nc2c1	124*	124*	-6	-86	0
O=C(CC1SC(N2CCCC2)=NC1=O)Nc1ccc(C(=O)NCc2ccc(F)cc2)cc1 (stereo not drawn)	.	.	.	-4	.
COc1ccc(C(=O)N(C)Cc2cnn(Cc3ccccc3)c2)cc1S(=O)(=O)N1CCOCC1	.	.	.	19	.
CCOc1ccc(N/C=C/C(=O)c2ccc(OC)cc2)c([N+](=O)[O-])c1	13	6	-1	49*	0
CC(=O)Nc1cncc(-c2cccc(C(=O)N(C)C)c2)n1	.	.	.	10	.
CC(=O)Oc1cccc2c1C(=O)c1c(OC(C)=O)cc(C(=O)O)cc1C2=O	?	-4	6	34	0
CC1(OC(=O)C2CCCC2)C(=O)C=C2C=C(c3ccsc3)N(Cc3ccco3)C=C2C1=O (stereo not drawn)	94*	69*	-1	7	.
Oc1ccc(/C=N/NC(=S)Nc2cccnc2)c(O)c1O	87*	56*	58*	26	0
Cc1c(NC(=S)NC(=O)CSc2ccc(Cl)cc2)cccc1C(=O)O	-4	2	.	41*	.
Cc1ccccc1NC(=O)Cn1nnc2c(cnn2-c2ccc(F)cc2)c1=O	-12	-6	41*[fluorescence artefact?]	-15	1
O=C(NNS(=O)(=O)c1ccc([N+](=O)[O-])cc1)c1ccccc1	.	.	.	-6	.
CC(Nc1cc(N2CCCC2)ccc1[N+](=O)[O-])c1ccccc1 (stereo not drawn)	0	-2	1	-7	2.9*
